# Experimental data reported in PubChem BioAssay AID1347432 (National Center for Advancing Translational Sciences (NCATS), 2020).
# Active and inactive are the calls of the source. Entries that show only a call come without a potency. Calls follow the shape of the dose curve; as a rule, active = well fitted curve in the direction sought with a large enough effect; inactive = no such curve, though single readings can be large or run the other way.
# Target: Uracil-DNA glycosylase (Escherichia coli (strain K12)) (UniProt P12295)
# Experiment: Confirmatory (Round 2) qHTS assay for inhibitors of Activation Induced Cytidine Deaminase (AID): UDG counterscreen signal
# Details: FRET fluorescence, 4 h; series mostly up to 78.4 µM
# Description: Assay Provider (PI) Patricia Gearhart Ph.D. National Institute on Aging National Institute of Health (NIH), Bethesda, MD Assay Provider (PI) Rahul Kohli Ph.D. Perelman School of Medicine University of Pennsylvania, Philadelphia, PA Activation-Induced Deaminase (AID) is a cytosine deaminase which converts cytosine into uracil within stretches of ssDNA. The presence of uracil in DNA initiates a cascade of mutagenic DNA repair to introduce point mutations and DNA double strand breaks. Specific targeting of AID to the immunoglobulin heavy chain loci (Igh) promotes mutagenesis in the antibody variable region for somatic hypermutation (SHM) or switch regions leading to class switch recombination (CSR). However, AID also plays a role in accumulating unnecessary mutations across the genome. Mis-targeting of AID results in the initiation of tumor development and leads to greater drug resistance among cancer cells when continually expressed. To identify an AID inhibitor, a small molecule library will be screened in collaboration with NCATS core facility at NIH. To confirm biological function, inhibitors will be examined in an in vitro murine B-cell activation assay and subsequent secondary validation screens. Top molecules will be further screened to identify inhibitory efficacy against a wild type primary splenocytes assay. Using these approaches, we hope to identify a small molecule with great efficacy and low toxicity for use as a molecular probe to further characterize AID's intricacies, or even as a therapeutic. A FRET based analysis of cytosine deamination, was developed to identify potential inhibitors of AID catalytic activity. This screen has two signal output, Read 1 evaluates the AID inhibition response. The second readout (Read 2) evaluates UDG response and is uses as a counterscreen to exclude false positive inhibitors. Inhibition in AID and inactivity in the UDG signal is the desired outcome for this assay.
# PROTOCOL TABLE SEQUENCE No. (e.g., 1, 2, 3, etc.); PARAMETER (e.g., Cells, Incubation, Reagent, etc.); VALUE; DESCRIPTION 1a; Reagent; 3 uL; [4/3x] 1 uM AID/2.67 U/mL UDG 1b; Reagent; 3 uL; 2 U/mL UDG 1c; Reagent; 3 uL; 1 uM AID 2a; Compound; 46 nL; Follow-up plates (0.64 uM - 10 mM) 2b; Control; 46 nL; ATA ([…] - 10 mM) 3; Time; 10 min; incubation at room temperature 4; Reagents; 1 uL; [4x] 250 nM DJC20 / 250 nM DJC23 [Substrate] 5; Time; 4 hr; incubation at room temperature 6; Reagent; 4 uL; [2x] 250 mM NaOH 7; Time; 15 sec; centrifuge at 1000 rpm 8; Time; 30 min; incubation at room temperature 9a; Detection; fluorescence (Read 1: AID); EnVision (PerkinElmer) plate reader, 540 excitation and 590 emission filters 9b; Detection; fluorescence (Read 2: UDG); EnVision (PerkinElmer) plate reader, 560 excitation and 665 emission filters NOTES (numbers refer to sequence above) 1a; Reagents were dispensed in a medium-binding black solid-bottom Greiner plates (789176F) using a BioRptr liquid dispenser. Dispense 3 uL of [4/3x] 1 uM AID (provided by Kohli lab) and [4/3x] 2 U/mL UDG (NEB M0280L) into columns 1, 2, 5 to 48. 1b; Dispense 3 uL of [4/3x] 2 U/mL UDG into column 3. 1c; Dispense 3 uL of [4/3x] 1 uM AID into column 4. 2a; Compound (7-points [uM]: 0.64; 3.2; 16; 80; 400; 2,000; 10,000; […]) double pin-transferred (Dip Factor = 2) using the Kalypsys (Wako USA) pintool equipped with a 1536 pinhead for a final concentration range of 7.32 nM - 114 uM. 2b; 10 mM Aurintricarboxylic Acid (Sigma A1895) (ATA, 8-point, n = 2, 1:2.5 dilution in column 2) double pin-transferred (Dip Factor = 2) using the Kalypsys (Wako USA) pintool equipped with a 1536 pinhead for a [final] range of 186 nM - 114 uM. 3; Room temperature incubation. 4; Dispense 1 uL of substrate mixture from the Kohli lab [4x] […] DJC20 and [4x] 250 nM DJC23 into columns 1 to 48 . 5; Room temperature incubation. 6; Dispense 4 uL of substrate mixture [2x] 250 mM NaOH into columns 1 to 48. 7; Centrifugation step to remove bubbles. […]
row,Compound,Potency
1,Cc1noc(C)c1CCSc1nc(-c2ccccc2)nc2cc(=O)[nH]n12,inactive
2,O=C(O)C1=CC(=C(c2ccc(O)c(C(=O)O)c2)c2ccc(O)c(C(=O)O)c2)C=CC1=O,31.6 µM (active)
3,Cn1ccnc1CCSc1nc(-c2ccccc2)nc2cc(=O)[nH]n12,inactive
4,COc1ccccc1OCCSc1nc(-c2ccc(C(C)(C)C)cc2)nc2cc(=O)[nH]n12,inactive
5,O=c1cc2nc(-c3ccccc3)nc(SCCN3CCC(F)(F)CC3)n2[nH]1,inactive
6,O=c1cc2nc(-c3ccccc3)nc(SCCCn3ccnc3)n2[nH]1,inactive
7,O=c1cc2nc(-c3ccccc3)nc(SCCOCCOc3ccccc3)n2[nH]1,inactive
8,O=c1cc2nc(-c3ccccc3)nc(SCCCc3ccncc3)n2[nH]1,inactive
9,CC(C)c1ccc2c(c1)c(SC(C)(C)C)c(CC(C)(C)C(=O)O)n2Cc1ccc(Cl)cc1,inactive
10,CN1CCN(CCCSc2nc(-c3ccccc3)nc3cc(=O)[nH]n23)CC1,inactive
